The sample as a whole holds a higher share of hits than the screen did.
HT1080 IDH1KD tx = kills HT-1080 cells with IDH1 knockdown; HT-1080 IDH1 knockdown viability, ATP luminescence, 48 h; Potency, µM (titrated, usually from 46.1 µM), for the others: at the highest dose activity, negative = toxicity, usual class: cytotoxic; 2% of 360,000 active; AID 686971;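 further: potency means the concentration at half of the fitted maximal effect; 0% = DMSO wells and -100% = cell-free medium wells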
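HT-1080-IDH1KD cells (IDH1 knocked down), 750/well in RPMI with 5% FBS, treated with compound 48 h at 37 degrees C. Viability by CellTiter-Glo luminescence, normalised to DMSO and no-cell wells; concentration-response curves classed.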
DT40 TDP1 CPT = DT40-hTDP1 cell growth loss with CPT; chicken DT40 Tdp1-/-;hTDP1 cells + 20 nM CPT, ATP luminescence, 48 h; Potency, µM (doses to about 46.2 µM), inactives show top-dose activity change, negative = growth inhibition, usual class: inhibitors; 12% of 420,000 active; AID 686979; further: potency means the concentration at half of the fitted maximal effect; nearly all actives have a fitted effect of over 55% in size
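Chicken DT40 Tdp1-/- cells stably complemented with human TDP1 were seeded at 400 cells/well in medium containing 20 nM camptothecin, exposed to pin-transferred compounds, and grown at 37 °C for at least 48 hr. Viability was read as ATP luminescence.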
DT40 TDP1 no CPT = qHTS for Inhibitors of human tyrosyl-DNA phosphodiesterase 1 (TDP1): qHTS in cells in absence of CPT; DT40 Tdp1-/- hTDP1 cells, no CPT, ATP luminescence, 48 h; Potency, µM (highest dose often 46.2 µM), for inactives: top-dose activity change, negative = growth inhibition, most hits filed as inhibitors; 15% of 420,000 active; AID 686978, 2013; further: potency means the concentration at half of the fitted maximal effect; nearly all actives have a fitted effect of over 55% in size
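Luminescent ATP content (CellTiter-Glo) served as the growth readout. Knockout chicken DT40 cells expressing human TDP1 were exposed to compounds without camptothecin for a minimum 48 hr at 37 °C.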
HT1080NT lethal = kills 2HG-producing HT-1080-NT fibrosarcoma cells | HT-1080-NT fibrosarcoma viability, CellTiter-Glo ATP luminescence, 48 h | Potency, µM (top dose mostly 46.1 µM), inactives show at the highest dose activity, negative = less viability, hits mostly cytotoxic | 1.6% of 360,000 active;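 further: NT is the 2HG producing partner of a matched IDH1 knockdown line; potency means the concentration at half of the fitted maximal effect; 0% = DMSO-treated cells and -100% = media-only wells without cells; nearly all actives have a fitted effect of over 55% in size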
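A 48-hour cytotoxicity screen used HT-1080-NT cells plated 2 hours before compound delivery. ATP-based CellTiter-Glo luminescence measured viability, normalized to DMSO and no-cell controls.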
12-LOX inh = ALOX12 (human) lipoxygenase inhibition | P18054 | purified 12hLO, xylenol orange hydroperoxide absorbance | Potency, µM (highest dose often 108 µM), inactives show at the top dose activity change, negative = inhibition, usual class: inhibitors | 1.1% of 580,000 active; further: potency means the concentration at half of the fitted maximal effect
Target sequence (P18054 whole entry, looked up): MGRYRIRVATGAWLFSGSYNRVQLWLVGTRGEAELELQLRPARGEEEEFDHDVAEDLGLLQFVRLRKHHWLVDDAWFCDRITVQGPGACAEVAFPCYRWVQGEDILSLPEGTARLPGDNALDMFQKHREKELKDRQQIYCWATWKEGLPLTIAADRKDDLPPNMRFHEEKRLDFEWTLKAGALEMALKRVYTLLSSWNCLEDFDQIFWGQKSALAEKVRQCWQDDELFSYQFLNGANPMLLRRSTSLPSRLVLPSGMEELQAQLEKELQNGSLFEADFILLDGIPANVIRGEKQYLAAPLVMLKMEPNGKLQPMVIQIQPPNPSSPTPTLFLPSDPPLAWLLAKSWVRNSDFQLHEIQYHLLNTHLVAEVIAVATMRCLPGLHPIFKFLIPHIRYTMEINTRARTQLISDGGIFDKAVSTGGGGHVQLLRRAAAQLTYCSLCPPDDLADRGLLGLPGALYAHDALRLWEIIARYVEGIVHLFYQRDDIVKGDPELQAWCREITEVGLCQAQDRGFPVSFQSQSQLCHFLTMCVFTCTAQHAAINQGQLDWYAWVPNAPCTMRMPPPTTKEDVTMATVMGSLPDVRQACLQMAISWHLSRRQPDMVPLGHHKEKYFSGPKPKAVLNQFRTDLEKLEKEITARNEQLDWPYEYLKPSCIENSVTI
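Purified human 12hLO at 150 nM in 25 mM Hepes, 0.01% Triton X-100, pH 7.0, preincubated 15 min at room temperature with compound. Reaction started with 40 uM arachidonic acid, 30 min at room temperature. Hydroperoxide measured by Fe-xylenol orange, 573/405 nm absorbance ratio.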
IL-1B inflam inh = inhibitors of inflammasome signaling (IL-1 beta secretion) | THP-1 LPS/ATP IL-1B secretion, AlphaLISA, 16 h; stronger effect = lower value | 4.7% of 360,000 active | activity change, % at 57.5 µM; in the data active means activity change below about -50%; inconclusive means mostly about -30% to -49%
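Secreted IL-1B measured by AlphaLISA bead assay after 16 h compound exposure of THP-1 cells; compounds (final up to 57.5 uM) added 1 h before LPS (250 ng/mL) and ATP (1.25 mM) stimulation; lower signal means less secretion.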
Active calls of the source: *; i = inactive; ? = inconclusive; nt = not tested or not shown; [ ] = another dose, or the depositor's remark. Unless noted, the call rests on the fitted dose curve; in most records, active means well fitted curve in the direction sought with a large enough effect; inconclusive means small, poorly fitted or top-dose-only effect, or another doubt; inactive means no such curve, though single readings can be large; an effect the other way counts as inactive or inconclusive. Unless noted, on the % scale 0 is the no-effect control and ±100 the full control effect.

SMILES | HT1080 IDH1KD tx | DT40 TDP1 CPT | DT40 TDP1 no CPT | HT1080NT lethal | 12-LOX inh | IL-1B inflam inh
O=C(COc1ccc(F)cc1F)N1C[C@H]2CC=CC[C@H]2C1 | nt | nt | nt | nt | 24% | nt
O=C(Nc1ccc([C@H]2OCC(=O)N(Cc3ccccc3)[C@@H]2CO)cc1)C1CCOCC1 | nt | nt | nt | nt | 15%[176 µM] | nt
COc1cc2c(cc1OC)CN(C(=O)c1ccc(Cl)c(S(=O)(=O)N3CCCC3)c1)CC2 | 0% | 23µM* | ? | -8% | 39% | ?
Cc1ccc(N(Cc2ccccc2)C(=O)c2cccc(F)c2)cc1 | -12% | ? | ? | -15% | nt | -61*
CNC12CC3CC(CC(S)(C3)C1)C2 | nt | nt | nt | nt | 1% | nt
O=[N+]([O-])c1ccc2nc(NN=Cc3ccc(O)cc3)sc2c1 | 29µM* | 29µM* | ? | ? | -14% | -96*
COCCN(Cc1cc2c(C)cc(C)cc2nc1Cl)C(=O)c1ccccc1F | 3% | 10µM* | 8.2µM* | 8% | 12% | 5
Cc1ccc(/C=C2\SC(=S)N(CCC(=O)NNS(=O)(=O)c3ccc(C)cc3)C2=O)cc1 | -10% | 1% | -25% | -10% | -13% | -2
O=C(Nc1ccc(Br)cc1)N1CCc2ccccc2C1 | -3% | -23% | -11% | -5% | 0% | -83*
CCOC(=O)c1ccc(NC(=O)CC2C(=O)N(c3ccc(C)cc3)C(=O)N2C2CCCC2)cc1 (stereo unspecified) | nt | ? | 21µM* | nt | -7% | nt
COc1ccc(OC)c(NC(=O)CCC[C@@H]2[C@H]3CCCN4CCC[C@@H](CN2C)[C@@H]34)c1 | nt | nt | nt | nt | 60% | nt
COc1cc(F)ccc1-c1csc(C(C)(O)c2ccccc2)n1 (stereo unspecified) | ? | ? | 18µM* | ? | -3% | 12
Cc1ccc(/C=c2\sc3n(c2=O)CN(c2cccc(Br)c2)CN=3)o1 | 5% | -26% | -20% | -1% | 0% | -51*
O=C(Nc1cccc(S(=O)(=O)N2CCCCC2)c1)c1cccs1 | 2% | -16% | ? | 2% | 16% | i
COc1ccccc1-c1cnc(C(O)c2ccccc2)[nH]1 (stereo unspecified) | ? | -26% | ? | -7% | -7% | -4
CCCC(=O)Nc1sc(C)c(C)c1C(=O)Nc1cccc(C)c1 | -3% | -13% | -7% | 7% | 4% | -59*
CCc1c(C)sc(NC(=O)C2CCCCC2)c1C#N | nt | nt | nt | nt | 8.9µM* | nt
O=S1(=O)CCOC[C@H](CC2CCCCC2)N1Cc1cccc(F)c1 | -1% | ? | ? | 1% | 7% | -14
CCCCc1c(-c2ccccc2F)ncn1CCc1ccccc1OC | ? | 26µM* | 16µM* | ? | ? | -59*
NC(Cc1ccccc1)c1csc(Nc2ccc(C(=O)NCCCO)cn2)n1 (stereo unspecified) | 15% | ? | ? | -5% | 20% | -4
Cc1ccc(NC(=O)CC(C)(C(=O)O)c2ccccc2)c(O)c1 (stereo unspecified) | nt | nt | nt | nt | -18% | nt
CCCCCCn1c(CN2CCC(C)CC2)nc2c1c(=O)n(C)c(=O)n2C | -5% | ? | 16µM* | 14% | 4% | 41
O=C(Cc1ccc2c(c1)CCC2)NC(c1ccc(F)cc1)c1cccs1 (stereo unspecified) | nt | nt | nt | nt | -27% | nt
Cc1cc(C(=O)CSc2n[nH]c(N)n2)c(C)n1-c1ccccc1 | ? | ? | -21% | -24% | -9% | -8
Cc1ncc(CO)c(/C=N/NC(=S)Nc2ccc(C(C)C)cc2)c1O | ? | 15µM* | 21µM* | 3% | 0% | 166
SMILES | HT1080 IDH1KD tx | DT40 TDP1 CPT | DT40 TDP1 no CPT | HT1080NT lethal | 12-LOX inh | IL-1B inflam inh
CSc1ccc(C2CC(=O)NC3=C2C(=O)CC(C)(C)C3)cc1 (stereo unspecified) | nt | nt | nt | nt | 0% | nt
CCN1CCN(CCCOc2ccc(-c3ccccc3)cc2)CC1 | ? | ? | ? | ? | -5% | -56*
Cc1ccc(S(=O)(=O)Nc2nc3ccccc3nc2Nc2ccccc2)cc1C | nt | nt | nt | nt | 9% | nt
OCCOCCn1c(C(CO)Nc2nc(-c3ccc(Cl)cc3)cs2)nc2ccccc21 (stereo unspecified) | -20% | 29µM* | 18µM* | -20% | -10% | ?
CCCCCCCCN1C(=O)[C@H](CC(=O)N2CCOCC2)C[C@@]2(C(=O)OC)CC(C)(C)CC=C12 | ? | 21µM* | 18µM* | ? | ? | ?
CCN1CCN(C(=O)Cn2ncc3c4ccccc4n(Cc4ccccc4)c3c2=O)CC1 | nt | 16µM* | 15µM* | nt | -25% | nt
CC(C)C(N)c1csc(Nc2ccc(C(=O)NCCCO)cn2)n1 (stereo unspecified) | 7% | -1% | -6% | ? | 42% | 6
COc1ccc(NC(=O)CSCC(=O)N(C)CC(=O)Nc2ccc(Cl)c(C(F)(F)F)c2)cc1 | -28% | ? | ? | ? | -2% | -7
Cc1nn(-c2ccc(N3CCCCC3)nn2)c(C)c1CCC(=O)Nc1ccc(F)c(F)c1 | -20% | ? | -28% | -29% | 25% | -13
COc1ccc(N2CCN(CCNC(=O)Nc3ccc(C)c(Cl)c3)CC2)cc1 | ? | 23µM* | 16µM* | -23% | 14% | -30
CN(Cc1ccc(F)cc1)c1ccc2ncc(Nc3cccc(O)c3)n2n1 | nt | nt | nt | nt | 21%[176 µM] | nt
CC(=O)NNC(=S)Nc1ccc(Cl)cc1Cl | nt | nt | nt | nt | -4% | nt
O=C(CC1(c2cccc(F)c2)CC(=O)N(Cc2cccnc2)C1=O)N1CCCCCCC1 (stereo unspecified) | nt | ? | ? | nt | 9% | nt
Cc1ccc(-c2cc(C(=O)NN=C3CCCC3)c3ccccc3n2)cc1 | -10% | -24% | -29% | -18% | 0%[57.4 µM] | -3
CCc1ccccc1NC(=O)c1ccc2c(c1)nnn2C1CCCC1 | nt | 26µM* | ? | nt | -1% | nt
CSc1ccc(CNCCCN(C)C)cc1 | -23% | ? | ? | -3% | 2% | -54*
Cc1csc(C)[n+]1CC(=O)c1ccccc1 | -13% | 1% | -5% | -6% | -3% | 18
O=C(Nc1ccc(Br)cc1F)c1ccc2c(c1)N(Cc1ccccc1)C(=O)CS2=O (stereo unspecified) | -27% | 9.2µM* | 13µM* | ? | -2% | -58*
CCOc1ccc(C(=O)Nc2ccc(-c3nc4cc(C(C)C)ccc4o3)cc2)cc1Cl | nt | ? | ? | nt | -1% | nt
C=C(C)Cn1c(Br)nc2c1c(=O)[nH]c(=O)n2C | nt | nt | nt | nt | 5% | nt
O=C(CCCSc1nc(-c2ccco2)cc(C(F)(F)F)n1)Nc1ccc2c(c1)OCO2 | -24% | ? | 23µM* | -23% | 56% | ?
CCOC(=O)C1=CCN(S(=O)(=O)c2ccc(C)cc2)C1c1cccc(Br)c1 (stereo unspecified) | ? | 16µM* | ? | -26% | -24% | -18
O=C(COc1ccccc1[N+](=O)[O-])OCC(=O)c1ccc(Br)s1 | -1% | -17% | -8% | 3% | 45µM* | 17
COc1cccc(CN(C)CC(O)COc2c(C)cccc2C)c1OC (stereo unspecified) | nt | nt | nt | nt | -21% | nt

High-throughput results deposited in PubChem BioAssay by National Center for Advancing Translational Sciences (NCATS).
